# tim23-1 inh: tim23-1 yeast growth inhibition; hit rate 1.3% among 330,000; S. cerevisiae tim23-1 growth, BacTiter-Glo luminescence, 24 h; inhibition, % at 20 µM; AID 463212;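 active = growth inhibition of the mutant yeast at or above 50%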;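 also: temperature-sensitive mutant grown at 25 °C; plate controls were DMSO-treated mutant yeast for no effect and medium wells lacking yeast for full effect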
# tim10-1 inh: inhibits growth of tim10-1 mutant yeast; S. cerevisiae tim10-1 ts strain growth, BacTiter-Glo, 24 h; inhibition, % at 20 µM; hit rate 2.2% among 330,000; AID 463190;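 active = inhibition of at least 40%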;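 also: mutant grown at 25 °C; 0% = DMSO wells with yeast and 100% = wells holding no yeast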
# NALP3 yeast inh: NALP3 inhibition in yeast | Yeast reconstituted NLRP3/ASC/caspase-1, beta-gal luminescence, 24 h | inhibition, % at 10 µM | hit rate 0.39% among 330,000;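 active = inhibition of 50% or more; inactive = inhibition below 50%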;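 also: plate controls were induced DMSO wells for no effect and uninduced yeast grown without galactose for full effect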
# PfHsp90 set2: growth inhibition of yeast expressing Plasmodium Hsp90; inhibition, % at 9.4 µM; hit rate 0.32% among 310,000; S. cerevisiae expressing PfHsp90, BacTiter-Glo ATP, 48 h; yeast lacking PDR1 and PDR3 efflux regulators; AID 504621;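 active = every replicate shows inhibition above about 80%, whatever the replicate mean, limit read from the data; inconclusive = mean inhibition reaches the set limit but some replicate falls short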;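 also: 0% = DMSO neutral controls and 100% = 20 µM radicicol positive controls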
# SKKanGAS inh: blocks kanamycin growth of S. pyogenes SKKanGAS strain; AID 1662; inhibition, % at 7.5 µM; hit rate 1.3% among 300,000; BacTiter-Glo, 6 h;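 active = mean replicate score, as percent of positive control median, at least 50; inconclusive = mean below 50 but one replicate at or above 50; inactive = mean and every replicate below 50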;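 also: strain carries kanamycin resistance gene driven by streptokinase promoter and grows in 40 µg/ml kanamycin; loss of luminescence reflects streptokinase promoter inhibition or plain growth inhibition; 0% = median of DMSO wells and 100% = positive control at its reference dose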
# TIM10 inh: growth inhibitors of TIM10 yeast strain | S. cerevisiae TIM10 strain growth, BacTiter-Glo luminescence, 24 h | AID 463195 | inhibition, % at 10 µM | hit rate 1.4% among 330,000;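 active = inhibition of 40% or more at the single tested concentration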;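 also: wild-type TIM10 isogenic control strain grown at permissive 25 °C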
# tim10-1 confirm: confirmation of tim10-1 mutant yeast growth inhibitors; shares compounds with tim10-1 inh; S. cerevisiae tim10-1 ts strain growth, BacTiter-Glo, 24 h; inhibition, % at 20 µM; hit rate 56% among 7,400;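 active = inhibition of yeast growth at or above a set limit in either of two repeat tests at 20 µM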;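 also: tim10-1 mutant grown at permissive 25 °C to find synthetic lethal compounds; 0% = DMSO yeast wells and 100% = medium wells without yeast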
# TIM10 conf: TIM10 yeast growth inhibition, confirmed. inhibition, % at 10 µM. shares compounds with TIM10 inh. S. cerevisiae tim10 strain growth, BacTiter-Glo luminescence, 24 h. AID 463215. hit rate 63% among 4,600;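 active = inhibition of yeast growth at or above a set limit in either of two replicates at 10 µM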;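 also: this counterscreen used the strain with wild-type TIM10; 0% = yeast with DMSO and 100% = medium wells lacking yeast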
# tim23-1 confirm: tim23-1 yeast growth inhibition, confirmed | inhibition, % at 20 µM | S. cerevisiae tim23-1 growth, BacTiter-Glo luminescence, 24 h | shares compounds with tim23-1 inh | hit rate 83% among 4,400;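 active = inhibition above about 39% in either of two replicate wells at 20 µM, limit read from the data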;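 also: temperature-sensitive tim23-1 mutant grown at 25 °C; 0% = DMSO wells with yeast and 100% = medium wells without yeast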
# Active calls of the source: *; ? = inconclusive; nt = no result given. Most compounds without a hit are left out; they make up all but 4.5% or so of the library.
SMILES,tim23-1 inh,tim10-1 inh,NALP3 yeast inh,PfHsp90 set2,SKKanGAS inh,TIM10 inh,tim10-1 confirm,TIM10 conf,tim23-1 confirm
C(=N\Nc1nc2ccccc2[nH]1)/c1ccccn1,nt,nt,nt,26,25,nt,nt,nt,nt
CC1CCN(c2nnc(-c3ccccc3)c3ccccc23)CC1,69*,41*,-2,-20,-2,12,0,nt,34
CCCNC(=O)c1ccc2c(c1)C1C3CCC(C3)C1C(c1ccccc1)N2 (centres undefined),53*,47*,1,-16,6,37,44*,nt,57*
CC(C)c1ccc(NC(=O)CN2CCN(C(=O)C3CCCO3)CC2)cc1 (centres undefined),0,5,31,-7,10,2,nt,nt,nt
Cc1cc(C(=O)N/N=C/c2cccc([N+](=O)[O-])c2)c2ccccc2n1,7,22,12,-4,0,6,nt,nt,nt
Cc1ccc(C(=O)NCC(=O)NC2CCCCCC2)cc1,14,-9,9,20,2,-8,nt,nt,nt
CC1=NN(c2ccccc2)C(=O)/C1=C\c1cn(CCC#N)nc1-c1ccc(Cl)cc1,54*,43*,13,7,1,54*,31,38*,51*
CCC(C)Nc1nc(N)c([N+](=O)[O-])c(Nc2ccccc2OC)n1 (centres undefined),53*,43*,-7,-80,2,23,17,nt,49*
COc1cccc(NC(=O)C2CC(=O)n3cnnc3S2)c1 (centres undefined),61*,43*,13,13,nt,41*,33*,12,59*
COc1ccc(C(=O)N/N=C/c2ccc(OC)c(COc3ccccc3)c2)cc1,-11,-9,-14,-9,12,-10,nt,nt,nt
CCOc1cccc(/C=C(\C#N)C(=O)NC2CC2)c1,77*,42*,8,3,-3,51*,51*,51*,62*
CCC(CO)Oc1cc(NC(=O)c2ccc([N+](=O)[O-])cc2)c2ncn(C(C)C)c2c1 (centres undefined),10,-3,7,12,nt,-3,nt,nt,nt
CN(Cc1ccccc1)C(=O)c1ccc(NC(=O)Cc2cccc(NC(=O)C3CCN(C(=O)C4CCC4)CC3)c2)cc1,21,10,24,-10,nt,2,nt,nt,nt
O=C(CN(C(=O)CCC(=O)Nc1ccccn1)C1CCCC1)NCc1ccccc1,1,-11,-8,-12,3,4,nt,nt,nt
COc1ccc2c(c1)OCC(O)(c1ccccc1)C2=O (centres undefined),nt,nt,nt,-3,nt,nt,nt,nt,nt
Cc1ccc2nc(SCc3ccc([N+](=O)[O-])cc3)[nH]c2c1,79*,42*,15,-5,-14,55*,42*,24,79*
OC1CCN(c2c3c(nc4cc(-c5cccc(F)c5)nn24)CCCC3)CC1,51*,41*,7,6,9,15,19,nt,35
S=c1[nH]nc(C2CCCCC2)n1/N=C/c1ccccc1Cl,64*,58*,23,-38,18,27,29*,nt,61*
CS(=O)(=O)c1ccc(-n2c(=O)n(Cc3ccccc3)c(=O)c3[nH]cnc32)cc1,-10,0,13,-29,-2,-1,nt,nt,nt
Cn1c(/C=C/c2cccc(Br)c2)nc2ccccc2c1=O,63*,57*,48,-11,1,22,55*,nt,59*
O=[N+]([O-])c1cncc([N+](=O)[O-])c1Nc1ccccc1Cl,57*,51*,-11,-9,8,4,43*,nt,69*
CC(=NC1CC1)c1c(-c2ccccc2)[nH]n(-c2nc3ccccc3s2)c1=O,53*,53*,17,-15,33,64*,56*,49*,52*
Cc1ccc(C(C)NC(=O)Cc2cccs2)c(C)c1 (centres undefined),-2,-6,2,-1,-2,10,nt,nt,nt
CCOC(=O)N1CCc2c(sc(NC(=O)c3ccc(Cl)s3)c2C(N)=O)C1,66*,43*,27,nt,nt,35,46*,nt,68*
COC(=O)N[C@@H]1C[C@H]2[C@@H]3CC[C@H]4C[C@@H](OC)CC[C@]4(C)[C@H]3CC[C@]12C,28,14,37,nt,nt,8,nt,nt,nt
SMILES,tim23-1 inh,tim10-1 inh,NALP3 yeast inh,PfHsp90 set2,SKKanGAS inh,TIM10 inh,tim10-1 confirm,TIM10 conf,tim23-1 confirm
CC(=O)C1CCC2C3CC(O)C4=CC(=O)CCC4(C)C3C(=O)CC12C (centres undefined),nt,nt,nt,-10,nt,nt,nt,nt,nt
CCC(C)Sc1ccc([C@@H]2[C@H]3C(=O)N(C)C(=O)[C@H]3[C@]3(C(=O)OC)CCCN23)cc1 (some centres undefined),17,20,11,-3,nt,9,nt,nt,nt
CC12CCC(C(=O)N(CSC(=S)N/N=C\c3ccccc3O)C1=O)C2(C)C (centres undefined),66*,47*,33,8,108*,44*,24,38*,57*
Cc1cc(N=Nc2ccc(Cl)cc2)cc(CN2CCOCC2)c1O,28,29,22,-14,42,30,nt,nt,nt
CCOc1cccc(NC(=O)/C(C#N)=C/c2cccnc2)c1,79*,52*,0,-4,-10,42*,55*,56*,77*
COc1ccc(Cn2cccc(NC(=O)Nc3cccc(OC)c3)c2=O)cc1,30,-9,10,-18,-2,3,nt,nt,nt
O=C(OCc1nnc(-c2ccccc2)o1)c1ccc([N+](=O)[O-])o1,80*,78*,3,nt,-8,-36,59*,nt,84*
O=[N+]([O-])c1ccc(CNc2ccc(Cl)cc2)s1,61*,57*,31,-8,13,56*,54*,65*,68*
COc1cccc(COC(=O)C2CC(=O)N(Cc3ccc(C)cc3)C2)c1OC (centres undefined),22,9,15,1,-2,4,nt,nt,nt
O=Cc1ccc(OCc2cccc(C(F)(F)F)c2)cc1O,57*,45*,-1,-26,nt,14,48*,nt,42*
CCOC(=O)c1ccc(N=Cc2nc(-c3ccccc3)oc2OC(C)=O)cc1,58*,71*,9,-5,9,45*,55*,68*,83*
O=C1NC(=Nc2ccccc2Cl)S/C1=C\c1ccc(C(=O)O)cc1,5,-6,4,-7,9,3,nt,nt,nt
COc1ccccc1Nc1nc(NCC(C)C)nc(N)c1[N+](=O)[O-],50,40,28,-75,1,29,nt,nt,nt
Cc1ccc(OCc2cc(C(=O)NCc3cnn(-c4cccc(F)c4)c3)no2)cn1,62*,44*,22,-15,-4,22,-8,nt,60*
FC(F)(F)c1ccccc1/C=N/n1c(C2CCCCC2)n[nH]c1=S,51*,48*,9,-196,56*,33,33*,nt,51*
COc1cccc(NC(=O)Nc2ccc(C(C)(C)C)cc2)c1,58*,57*,0,-14,-8,49*,46*,60*,75*

# Assay outcomes from PubChem BioAssay.
